Bioassay records as filed in PubChem BioAssay.
A selection: hits, their analogues and other compounds. The true share with any hit is near 21%.
Shiga inhibitor: A qHTS for Small Molecule Inhibitors of Shiga Toxin | Vero cells, Shiga toxin protein synthesis inhibition reporter | inhibition, % at 38.7 µM | hit rate 9.2% among 290,000; in the data active means inhibition mostly above about 28%, no sharp cut-off; inactive means mostly below about 43%; further: 0% is about no effect
CHX counter: Cycloheximide Counterscreen for Small Molecule Inhibitors of Shiga Toxin; cell reporter, cycloheximide protein synthesis inhibition counterscreen; max response, %; hit rate 12% among 300,000; AID 2314, 2010; in the data active means max response mostly above about 13%, no sharp cut-off; inactive means mostly below about 14%; further: read at 38.3 µM for the half of the compounds with a filed dose; 0% is about no effect
Pf growth 96h: Primary qHTS for delayed death inhibitors of the malarial parasite plastid, 96 hour incubation | P. falciparum luciferase reporter growth, 96 h | Potency, µM (top dose mostly 28.7 µM), for inactives: at the top dose activity change, negative = inhibition, actives largely listed as inhibitors | hit rate 6.9% among 320,000 | AID 504834, 2011; further: potency means the concentration at half of the fitted maximal effect; on the % scale 0 is the no-effect control and ±100 the full control effect
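Readout is luminescence from an integrated firefly luciferase in P. falciparum. Red cells, 2% hematocrit and 0.05% parasitemia final, were cultured with compound through two parasite generations (96 hours) at 37 C, 5% CO2.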
Pf growth 48h: Primary qHTS for delayed death inhibitors of the malarial parasite plastid, 48 hour incubation; P. falciparum luciferase growth in erythrocytes, 48 h; Potency, µM (highest dose often 28.7 µM), without a hit: at the top dose activity change, negative = inhibition, hits mostly inhibitors; hit rate 5.9% among 310,000; AID 504832, 2011; further: potency means the concentration at half of the fitted maximal effect; on the % scale 0 is the no-effect control and ±100 the full control effect
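Parasite viability was followed by luminescence of a genomically integrated firefly luciferase. Cultures held 0.1% parasitemia at 2% hematocrit (final), incubated under 5% CO2 at 37 C.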
NS1 function inh: qHTS Assay for Inhibitors of Influenza NS1 Protein Function; Potency, µM (titrated, usually from 46.1 µM), without a hit: top-dose activity, positive = more growth; AID 2326, 2010; hit rate 0.4% among 270,000; calls by dose curve; further: potency means the concentration at half of the fitted maximal effect; actives are rising curves; nearly all actives have a fitted effect of over 50% in size
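Read-out: OD600 growth recovery of NS1-expressing budding yeast. Cells grown overnight at 30C in -URA glucose medium, washed, resuspended and diluted 1:100 in 2% galactose assay medium, pH 6.0. Same strain lacking NS1 served as positive control.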
An asterisk follows results filed as active; [ ] = another dose, or the depositor's remark. Unless noted, the call rests on the fitted dose curve; in most records, active means well fitted inhibition curve with a large enough effect; inconclusive means small, poorly fitted or top-dose-only effect, or another doubt; inactive means no such curve, though single readings can be large or run the other way.

Cc1ccc(CNc2ccc(N3CCOCC3)cc2)cc1 was read as Shiga inhibitor 52*, CHX counter 21*, Pf growth 96h 0%, Pf growth 48h -1% and NS1 function inh 25%.
For Cc1cc(Cl)c(S(=O)(=O)NCC2CCCO2)cc1OCC(=O)NC1CCCCC1 (centres undefined) the results were Shiga inhibitor 9, CHX counter -4, Pf growth 96h 5.9µM* and NS1 function inh -5%.
`O=C(CC1SC(=Nc2ccc(OC(F)F)cc2)N(CCC2=CCCCC2)C1=O)Nc1ccccc1F` (centres undefined) gave Shiga inhibitor 24, CHX counter 15, Pf growth 96h 2.6µM*, Pf growth 48h 10µM* and NS1 function inh -12%.
`CC(=O)c1cc2c(=O)c3cc(C)ccc3oc2nc1C` gave Shiga inhibitor 121*, CHX counter 30*, Pf growth 96h 130%, Pf growth 48h 112% and NS1 function inh -60%.
`Cc1cccc(OCC(=O)Nc2cc(C)c(C)cc2O)c1` gave Shiga inhibitor 30, CHX counter 10, Pf growth 96h -19%, Pf growth 48h 3.7µM* and NS1 function inh -39%.
For CCN(c1cccc(C)c1)c1ncnc2nc[nH]c12 the results were Shiga inhibitor -4, CHX counter -1, Pf growth 96h inconclusive, Pf growth 48h inconclusive and NS1 function inh -5%.
Screening Cc1cc(C)cc(NC(=O)CN2CCC(NC(=O)c3ccccc3F)CC2)c1 returned Shiga inhibitor -3, CHX counter -2, Pf growth 96h 39%, Pf growth 48h 13% and NS1 function inh 11%.
For CCc1cc2c(=O)n(Cc3ccco3)c(SCC(=O)N(C)C3CCS(=O)(=O)C3)nc2s1 (centres undefined) the results were Shiga inhibitor 43, CHX counter 18, Pf growth 96h inconclusive and Pf growth 48h -7%.
Screening CC(C)n1cnc2cc(NC(=O)c3ccco3)ccc21 returned Shiga inhibitor 75*, CHX counter 28*, Pf growth 96h 5%, Pf growth 48h 99% and NS1 function inh 1%.
For Cc1cc(Cl)ccc1OCC(=O)NC(=S)Nc1ccc(Cl)cn1 the results were Shiga inhibitor -5, CHX counter -2, Pf growth 96h inconclusive, Pf growth 48h 3% and NS1 function inh 16%.
For O=C(Nc1cccc(Cl)c1)c1ccc2c(=O)n3c(nc2c1)CCCCC3 the results were Shiga inhibitor 102*, CHX counter 41*, Pf growth 96h inconclusive, Pf growth 48h -25% and NS1 function inh -86%.
Screening COc1cccc(NC(=O)c2cccnn2)c1 returned Shiga inhibitor 18, CHX counter 21*, Pf growth 96h inconclusive, Pf growth 48h 46% and NS1 function inh -1%.
Screening Cc1ccc(C(=O)Nc2ccc(N3CCN(C)CC3)nc2)cc1 returned Shiga inhibitor 41, CHX counter 32*, Pf growth 96h inconclusive and Pf growth 48h 413%.
For COc1ccc(NC(=O)c2cc(-c3ccccc3O)n[nH]2)cc1Cl the results were Shiga inhibitor 51*, CHX counter 12, Pf growth 96h 2.1µM*, Pf growth 48h 2.6µM* and NS1 function inh 7%.
Screening CC(=O)c1ccc(NC(=O)c2ccc3c(=O)n4c(nc3c2)CCCCC4)cc1 returned Shiga inhibitor 16, CHX counter 7, Pf growth 96h 18%, Pf growth 48h inconclusive and NS1 function inh 1%.
COc1ccc(C2/C=C\CN(C(=O)NC34CC5CC(CC(C5)C3)C4)CC(=O)N2Cc2ccc(F)cc2)cc1 (centres undefined) was read as Shiga inhibitor 15, CHX counter -1, Pf growth 96h inconclusive, Pf growth 48h inconclusive and NS1 function inh -9%.
Screening CC(C)COc1nc2c(c(=O)n(C)c(=O)n2C)n1C returned Shiga inhibitor -13, CHX counter -7, Pf growth 96h inconclusive, Pf growth 48h -4% and NS1 function inh -2%.
For Cc1cc(C(=O)Nc2sc3c(c2C#N)CCCCC3)cs1 the results were Shiga inhibitor 60*, CHX counter 29*, Pf growth 96h 3%, Pf growth 48h 257% and NS1 function inh -3%.
For COc1cc(SC)ccc1C(=O)NCCOc1ccc(F)cc1 the results were Shiga inhibitor 74*, CHX counter 45*, Pf growth 96h -2%, Pf growth 48h 98% and NS1 function inh -20%.
Screening C=CCNC(=O)C1CCN(c2c([N+](=O)[O-])cc(C(F)(F)F)cc2[N+](=O)[O-])CC1 returned Shiga inhibitor -16, CHX counter -1, Pf growth 96h 9.3µM*, Pf growth 48h 5.2µM* and NS1 function inh -4%.
For CC(C)=C[C@H]1[C@@H](COC(=O)c2cc3c(cc2Cl)OCO3)C1(C)C the results were NS1 function inh 6%.
`CN1C(=O)C(C)(C)c2cc(S(=O)(=O)N3CCN(c4ccc(F)cc4)CC3)ccc21` gave Shiga inhibitor -1, CHX counter -5, Pf growth 96h inconclusive, Pf growth 48h inconclusive and NS1 function inh 1%.
Screening Cc1ccc(S(=O)(=O)Nc2ccc(O)c3ncccc23)cc1 returned Shiga inhibitor 23, CHX counter -3, Pf growth 96h 0%, Pf growth 48h inconclusive and NS1 function inh 2%.
For CN(C)S(=O)(=O)c1ccc(C(=O)Nc2nc(-c3cccs3)cs2)cc1 the results were Shiga inhibitor -21, CHX counter -9, Pf growth 96h inconclusive and NS1 function inh -36%.
`CCOC(=O)c1cnc2ccc(OCC)cc2c1NCc1cccnc1` gave Shiga inhibitor 42*, CHX counter 27*, Pf growth 96h 6.6µM*, Pf growth 48h inconclusive and NS1 function inh -21%.
`Cc1cccc(-c2nc3ccccc3c(=O)n2N)c1` gave Shiga inhibitor -6, CHX counter 1, Pf growth 96h 20%, Pf growth 48h 35% and NS1 function inh 1%.
Cc1ccc(C(=O)Nc2cccc3cccnc23)cc1C was read as CHX counter 29*, Pf growth 96h 30%, Pf growth 48h 55% and NS1 function inh -25%.
CCC(C)(C)NC(=O)C(c1ccc(C)cc1)N(CC1CCCO1)C(=O)CCC(=O)Nc1ccccn1 (centres undefined) was read as Shiga inhibitor -6, CHX counter 2, Pf growth 96h 12µM*, Pf growth 48h inconclusive and NS1 function inh 18%.
For Cc1nnc(SCC(=O)NC2CCCCCC2)n1C the results were Shiga inhibitor 5, CHX counter -1, Pf growth 96h 11%, Pf growth 48h 4% and NS1 function inh 22%.
Screening COc1ccc(CSc2nnc(Cc3sc(-c4ccccc4)nc3-c3ccccc3)o2)cc1 returned Shiga inhibitor 27, CHX counter -1, Pf growth 96h 2.1µM*, Pf growth 48h 12µM* and NS1 function inh 8%.
CCOc1ccc(-c2cc(C(=O)NN=C3CCN(C)CC3)[nH]n2)cc1 was read as Shiga inhibitor 60*, CHX counter 25*, Pf growth 96h 20% and Pf growth 48h 1%.
